Nuclei count, normalised and p53-positive nuclei, normalised data for 9 compounds are collected here from PubChem BioAssay AID1508601 (ICCB-Longwood Screening Facility, Harvard Medical School, 2020).

Experiment [1] is described as follows: p53 stabilisation in HPV-positive human cells, imaging, p53-positive nuclei imaging, 24 h, 48 h (AID 1508601). The note with it: 24/48 h.
Experiment [2] concerns the target Cellular tumor antigen p53 (Homo sapiens) (UniProt P04637). The experiment is described as above. The note with it: 24/48 h, stronger effect = higher value.
Setting [3] is: measured here: cell number at 24 h, Library stock concentration: 80 uM.
Setting [4] is: measured here: cell number at 24 h, Library stock concentration: 400 uM.
Where [5] appears, read: measured here: cell number at 24 h, Library stock concentration: 2 mM.
The mark [6] stands for this setting: measured here: cell number at 24 h, Library stock concentration: 10 mM.
The mark [7] stands for this setting: measured here: cell number at 48 h, Library stock concentration: 80 uM.
Where [8] appears, read: measured here: cell number at 48 h, Library stock concentration: 400 uM.
Setting [9] is: measured here: cell number at 48 h, Library stock concentration: 2 mM.
The mark [10] stands for this setting: measured here: cell number at 48 h, Library stock concentration: 10 mM.
The mark [11] stands for this setting: Library stock concentration: 80 uM.
The mark [12] stands for this setting: Library stock concentration: 400 uM.
The mark [13] stands for this setting: Library stock concentration: 2 mM.
The mark [14] stands for this setting: Library stock concentration: 10 mM.
[15] abbreviates: measured here: p53 positive nuclei at 24 h, Library stock concentration: 80 uM.
Where [16] appears, read: measured here: p53 positive nuclei at 24 h, Library stock concentration: 400 uM.
Setting [17] is: measured here: p53 positive nuclei at 24 h, Library stock concentration: 2 mM.
The mark [18] stands for this setting: measured here: p53 positive nuclei at 24 h, Library stock concentration: 10 mM.
The mark [19] stands for this setting: measured here: cell number at 24 h, Library stock concentration: 3.33 mM.
The mark [20] stands for this setting: measured here: cell number at 48 h, Library stock concentration: 3.33 mM.
Where [21] appears, read: Library stock concentration: 3.33 mM.
Where [22] appears, read: measured here: p53 positive nuclei at 24 h, Library stock concentration: 3.33 mM.
The mark [23] stands for this setting: measured here: cell number at 24 h, concentration not given here.
Setting [24] is: measured here: cell number at 48 h, concentration not given here.
Where [25] appears, read: measured here: p53 positive nuclei at 24 h, concentration not given here.

Screen size: about 5,700 compounds; about 85 (1%) were called active. Rule as the data show it: active = p53-positive nuclei above about 36% (passing the limit was not always enough); inactive = the rest. Shown is part of a subset that was picked to be rich in actives.

Cellular tumor antigen p53 (Homo sapiens), sequence (P04637 whole entry, looked up): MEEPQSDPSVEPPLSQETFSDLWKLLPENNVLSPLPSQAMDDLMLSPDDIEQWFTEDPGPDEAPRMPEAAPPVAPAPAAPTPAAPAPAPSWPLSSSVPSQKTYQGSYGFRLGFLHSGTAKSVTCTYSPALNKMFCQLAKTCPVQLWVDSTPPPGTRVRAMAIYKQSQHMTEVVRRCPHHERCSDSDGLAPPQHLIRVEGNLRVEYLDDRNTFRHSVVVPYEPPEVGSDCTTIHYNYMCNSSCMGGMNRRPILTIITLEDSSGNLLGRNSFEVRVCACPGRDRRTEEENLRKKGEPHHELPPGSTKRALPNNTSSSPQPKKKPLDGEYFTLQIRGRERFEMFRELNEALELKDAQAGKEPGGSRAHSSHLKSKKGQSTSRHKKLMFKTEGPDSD

As to `CCN1CCN(Cc2ccc(Nc3ncc4c(n3)N(C)c3ccccc3C(=O)N4C)cc2C(F)(F)F)CC1`, the nuclei count, normalised came to 77.9% in experiment [1] (setting [3]); 81% in experiment [1] (setting [4]); 52.5% in experiment [1] (setting [5]); 35.9% in experiment [1] (setting [6]); 81.7% in experiment [1] (setting [7]); 83.6% in experiment [1] (setting [8]). The values for the nuclei count, normalised in experiment [1] (setting [9]) and in experiment [1] (setting [10]) were 35.4% and 19.9%, respectively. Further, the p53-positive nuclei, normalised is -0.0235% (inactive) in experiment [2] (setting [11]); -0.051% (inactive) in experiment [2] (setting [12]); 1.78% (inactive) in experiment [2] (setting [13]); 22.4% (inactive) in experiment [2] (setting [14]); -0.148% in experiment [2] (setting [15]); -0.0416% in experiment [2] (setting [16]). In addition, the p53-positive nuclei, normalised in experiment [2] (setting [17]) is -0.148%; in experiment [2] (setting [18]) it was 33.5%.

Regarding `CC1CCO[C@H]2Cn3cc(C(=O)NCc4ccc(F)cc4F)c(=O)c(O)c3C(=O)N12` (some centres not stated), the nuclei count, normalised in experiment [1] (setting [19]) was 106%; in experiment [1] (setting [20]) it was 103%. Further, the p53-positive nuclei, normalised was -0.143% (inactive) in experiment [2] (setting [21]) and -0.188% in experiment [2] (setting [22]).

Regarding `CCCCC[C@H](O)/C=C/[C@H]1C2CC(CO2)[C@@H]1C/C=C\CCCC(=O)O` (some centres not stated), the nuclei count, normalised in experiment [1] (setting [23]) was found to be 83.4%; in experiment [1] (setting [24]) it was 84.7%. The p53-positive nuclei, normalised is 0.109% (inactive) in experiment [2] (concentration not given here) and 0.00988% in experiment [2] (setting [25]).

Consider `CCN(CC)C(=O)N1CCN(C)CC1`, for which the nuclei count, normalised in experiment [1] (setting [23]) turned out to be 108%; in experiment [1] (setting [24]) it was 102%. The p53-positive nuclei, normalised in experiment [2] (concentration not given here) was 0.000717% (inactive); in experiment [2] (setting [25]), -0.0826%.

Take `CN1CCN(C(=S)SSC(=S)N2CCN(C)CC2)CC1`: the nuclei count, normalised in experiment [1] (setting [3]) was 108%; in experiment [1] (setting [4]), 109%; in experiment [1] (setting [5]) it was 60.3%; in experiment [1] (setting [6]) it was 52.3%; in experiment [1] (setting [7]), 109%; in experiment [1] (setting [8]), 109%. In addition, the nuclei count, normalised in experiment [1] (setting [9]) came out at 53.9%; in experiment [1] (setting [10]), 37.3%. Further, the p53-positive nuclei, normalised was -0.131% (inactive) in experiment [2] (setting [11]); -0.138% (inactive) in experiment [2] (setting [12]); 39.2% (active) in experiment [2] (setting [13]); 89.9% (active) in experiment [2] (setting [14]); -0.116% in experiment [2] (setting [15]); -0.0641% in experiment [2] (setting [16]). Also, the p53-positive nuclei, normalised stood at 99.7% in experiment [2] (setting [17]) and 111% in experiment [2] (setting [18]).

On to `CC(C)(CO)c1cc2cc(NC(=O)C3(c4ccc5c(c4)OC(F)(F)O5)CC3)c(F)cc2n1CC(O)CO` (configuration not stated), for which the nuclei count, normalised in experiment [1] (setting [3]) amounted to 99.2%; in experiment [1] (setting [4]), 104%; in experiment [1] (setting [5]), 106%; in experiment [1] (setting [19]), 118%; in experiment [1] (setting [6]), 113%; in experiment [1] (setting [7]), 105%. In addition, the nuclei count, normalised in experiment [1] (setting [8]) was 107%; in experiment [1] (setting [9]) it was 110%; in experiment [1] (setting [20]), 120%; in experiment [1] (setting [10]), 111%. Also, the p53-positive nuclei, normalised in experiment [2] (setting [11]) was 0.0351% (inactive); in experiment [2] (setting [12]), 0.0964% (inactive); in experiment [2] (setting [13]), -0.0537% (inactive); in experiment [2] (setting [21]) it was -0.0559% (inactive); in experiment [2] (setting [14]), 0.115% (inactive); in experiment [2] (setting [15]), 0.0925%. Also, the p53-positive nuclei, normalised in experiment [2] (setting [16]) is 0.0862%; in experiment [2] (setting [17]), -0.0708%; in experiment [2] (setting [22]) it was -0.244%; in experiment [2] (setting [18]), 0.119%.

With `O=C(c1cc(-c2cncnc2)nc2cc(F)ccc12)N1CCCC1Cc1cccnc1` (configuration not stated), the values for the nuclei count, normalised in experiment [1] (setting [23]) and in experiment [1] (setting [24]) were 109% and 110%, respectively. For the same compound, the p53-positive nuclei, normalised in experiment [2] (concentration not given here) is 0.0107% (inactive); in experiment [2] (setting [25]) it was 0.143%.

Take `O=C1CN2Cc3c(ccc(Cl)c3Cl)N=C2N1`: the nuclei count, normalised in experiment [1] (measured here: cell number at 24 h, Library stock concentration: 46 uM) was 88.7%; in experiment [1] (measured here: cell number at 24 h, Library stock concentration: 278 uM), 80.4%; in experiment [1] (measured here: cell number at 24 h, Library stock concentration: 1.67 mM), 83.9%; in experiment [1] (setting [19]), 57.2%; in experiment [1] (setting [6]) it was 75.8%; in experiment [1] (measured here: cell number at 48 h, Library stock concentration: 46 uM), 45.1%. Besides, the nuclei count, normalised in experiment [1] (measured here: cell number at 48 h, Library stock concentration: 278 uM) stood at 38.3%; in experiment [1] (measured here: cell number at 48 h, Library stock concentration: 1.67 mM), 40.9%; in experiment [1] (setting [20]), 24.8%; in experiment [1] (setting [10]), 40.2%. Moreover, the p53-positive nuclei, normalised in experiment [2] (Library stock concentration: 46 uM) was 85.8% (active); in experiment [2] (Library stock concentration: 278 uM) it was 88.2% (active); in experiment [2] (Library stock concentration: 1.67 mM) it was 89.8% (active); in experiment [2] (setting [21]), 84.4% (active); in experiment [2] (setting [14]), 87% (active); in experiment [2] (measured here: p53 positive nuclei at 24 h, Library stock concentration: 46 uM) it was 5.38%. The p53-positive nuclei, normalised in experiment [2] (measured here: p53 positive nuclei at 24 h, Library stock concentration: 278 uM) is 6.86%; in experiment [2] (measured here: p53 positive nuclei at 24 h, Library stock concentration: 1.67 mM), 6.48%; in experiment [2] (setting [22]), 11%; in experiment [2] (setting [18]), 6.76%.

For the compound `O=C1OC2(c3ccc(O)cc3Oc3cc(Oc4ccc(O)cc4)ccc32)c2ccccc21` (configuration not stated), the nuclei count, normalised in experiment [1] (setting [23]) amounted to 105%; in experiment [1] (setting [24]), 107%. For the same compound, the results for the p53-positive nuclei, normalised in experiment [2] (concentration not given here) and in experiment [2] (setting [25]) were -0.0688% (inactive) and -0.118%, respectively.
